From article PMC4336329 (PLoS ONE, 2015)
Screen size: about 310,000 compounds; about 14,000 (4.5%) showed an effect of 50% or more. Effects have a minus sign here. This excerpt belongs to a sample that is enriched for strong results.

Biological target: human ether-à-go-go-related gene (hERG) potassium channel (human, UniProt Q12809)
Test: primary screen, population patch clamp on CHO cells stably expressing hERG; higher = less effect of the substance
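Note: peak tail current of the secondary pulse compared with the same well before compound.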

Sequence of human ether-à-go-go-related gene (hERG) potassium channel (Q12809 whole entry, looked up): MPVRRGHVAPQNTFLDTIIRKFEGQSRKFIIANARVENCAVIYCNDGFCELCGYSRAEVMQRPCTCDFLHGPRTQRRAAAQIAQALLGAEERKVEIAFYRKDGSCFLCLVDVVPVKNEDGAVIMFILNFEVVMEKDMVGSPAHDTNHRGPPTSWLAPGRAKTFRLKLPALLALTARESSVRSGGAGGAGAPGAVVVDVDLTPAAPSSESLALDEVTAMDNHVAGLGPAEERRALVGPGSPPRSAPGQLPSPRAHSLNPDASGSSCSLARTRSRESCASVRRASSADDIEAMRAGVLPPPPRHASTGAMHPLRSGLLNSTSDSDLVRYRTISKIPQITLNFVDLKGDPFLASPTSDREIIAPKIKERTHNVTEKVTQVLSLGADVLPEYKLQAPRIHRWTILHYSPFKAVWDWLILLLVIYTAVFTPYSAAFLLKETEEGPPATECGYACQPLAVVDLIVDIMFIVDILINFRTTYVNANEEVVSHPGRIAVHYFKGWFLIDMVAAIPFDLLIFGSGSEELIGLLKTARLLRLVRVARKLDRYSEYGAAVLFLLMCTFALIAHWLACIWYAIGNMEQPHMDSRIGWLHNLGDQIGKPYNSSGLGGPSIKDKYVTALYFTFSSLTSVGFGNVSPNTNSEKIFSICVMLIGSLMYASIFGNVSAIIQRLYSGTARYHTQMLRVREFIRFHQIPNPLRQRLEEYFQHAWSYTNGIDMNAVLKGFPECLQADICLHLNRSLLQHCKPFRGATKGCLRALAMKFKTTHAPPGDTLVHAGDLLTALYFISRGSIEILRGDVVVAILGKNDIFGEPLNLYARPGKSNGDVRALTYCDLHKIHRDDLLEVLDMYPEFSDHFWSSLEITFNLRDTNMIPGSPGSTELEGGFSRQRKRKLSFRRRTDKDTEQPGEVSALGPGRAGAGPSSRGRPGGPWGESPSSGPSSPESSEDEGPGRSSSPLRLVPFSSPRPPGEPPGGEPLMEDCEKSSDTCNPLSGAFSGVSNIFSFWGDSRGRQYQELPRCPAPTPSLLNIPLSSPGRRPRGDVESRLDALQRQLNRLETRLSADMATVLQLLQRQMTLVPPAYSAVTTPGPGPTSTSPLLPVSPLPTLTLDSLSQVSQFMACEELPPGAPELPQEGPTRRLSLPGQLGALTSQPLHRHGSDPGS

Compound	hERG current change (%, negative = inhibition) at 10uM
CN1CCN(Cc2nc3ccccc3c(=O)n2Cc2nc(-c3ccc([N+](=O)[O-])cc3)cs2)CC1	-73.8%
CCOc1ccccc1NC(=O)c1ccc2c(=O)n3c(nc2c1)CCCCC3	-58.6%
COc1ccc(S(=O)(=O)N2CCOCC2)cc1C(=O)NCc1ccccc1CN1CCCC1	-20.6%
CC1(c2ccccc2)NC(=S)N2C1NC(=S)N2c1ccccc1 (stereo not shown)	10.2%
COc1ccc(NC(=O)c2ccccc2Oc2ccccc2)c(OC)c1	1.42%
Cc1ccc(C)c(NC(=S)N2CCCCCC2)c1	0.578%
CC(=O)Nc1ccc(OCC(O)CN2CCN(S(=O)(=O)c3ccc(NC(C)=O)cc3)CC2)cc1 (stereo not shown)	-8.63%
COc1cc(CC(NC(C)=O)C(=O)NC2CCN(S(=O)(=O)c3ccc(NC(C)=O)cc3)CC2)cc(OC)c1 (stereo not shown)	21.7%
C=CCOc1ccc(/C=C/C(=O)OCC(=O)N(C)CC(=O)Nc2ccc(F)cc2)cc1	7.74%
Cc1ccc(OCCCC(=O)NCc2ccco2)c(C)c1	0.0372%
COc1ccc(CN2CC[C@H]3C=CC[C@@H](C(=O)N4CCOCC4)[C@H]3C2=O)cc1OC	7.75%
Cc1ccc(-n2ncc3c2CC(C)(C)CC3NC(=O)CCN2CCCO2)cc1 (stereo not shown)	-37.7%
C/C(=C\c1ccccc1)CN1CCN(Cc2ccc(C)o2)C(CCO)C1 (stereo not shown)	-13.4%
CCCn1c(SCC(=O)Nc2nccs2)nnc1-c1cccnc1	-0.265%
CCC(C)(CC(=O)Nc1nccs1)c1ccccc1 (stereo not shown)	7.66%
Cc1ccc(/C=C(\NC(=O)c2ccccc2)C(=O)NCC2CCCO2)o1 (stereo not shown)	-5.4%
O=C(Cc1c(O)c2ccccc2[nH]c1=O)NC1CCCCCC1	3.69%
COc1ccc(CN2CCC(Oc3cc(C(=O)NC4CC4)ccc3OC)CC2)c(O)c1	-77.3%
CN(C)c1ccc(C(CNC(=O)c2ccccc2F)c2c[nH]c3ccccc23)cc1 (stereo not shown)	-8.6%
COc1ccc(C(CNC(=O)c2ccc(NS(=O)(=O)c3ccc(F)c(C)c3)cc2)N(C)C)cc1 (stereo not shown)	-25.8%

Compound	hERG current change (%, negative = inhibition) at 10uM
CCOCCCNCc1cn(-c2ccc(F)cc2F)nc1-c1ccccc1C	-48%
O=C(O)CNC(=O)/C(=C\c1cccc([N+](=O)[O-])c1)NC(=O)c1ccco1	15.7%
O=c1oc(-c2ccc([N+](=O)[O-])cc2)nc2ccccc12	18.2%
COC(=O)c1sc(-c2ccc(Cl)cc2)cc1N	-37.1%
[Cl-].c1ccc(CC[C@@H]2CC[C@@H](CCc3ccccc3)N2)cc1	-66%
CCn1c(SCC(=O)Nc2nc3ccc(OC)cc3s2)nnc1-c1ccoc1C	-32.3%
CCCNC(=O)c1ccc(CNc2c(N3CCC(C(=O)OCC)CC3)c(=O)c2=O)cc1	3.8%
O=C(Nc1ccc(S(=O)(=O)N2CCCCC2)cc1)c1ccccc1Cl	-73.1%
Cc1c(NC(=S)NC(=O)C(c2ccccc2)c2ccccc2)cccc1C(=O)O	-3.41%
CCN(CC)CCCNC(=O)c1cn(C)c2ccc(S(=O)(=O)N(C)C3CCCCC3)cc2c1=O	-24.8%
CCOc1ccccc1NC(=O)N1CCC(C(=O)c2ccc(F)cc2)CC1	-32%
O=C(CSc1nccc(=O)[nH]1)Nc1cccc(S(=O)(=O)N2CCOCC2)c1	4.22%
N#CCCN(Cc1cccnc1)C(=S)Nc1ccc(OC(F)F)cc1	-78.2%
Cc1ccc(C(=O)Nc2ccc(NC(=O)c3ccco3)c(C)c2)cc1	14.7%
O=c1cc(CN2CCN(C/C=C/c3ccccc3)CC2)c2cc(O)ccc2o1	-77.5%
CNC(=O)C(=O)NCC1CCCN1S(=O)(=O)c1cccs1 (stereo not shown)	12.4%
Cc1cc(F)ccc1NS(=O)(=O)c1c(C)nc2scc(C)n2c1=O	-35.8%
CCOc1ccc(-c2nnc(N3CCCCC3)c3ccccc23)cc1	-6.17%
COc1ccc(/C=C/CN2CCN(Cc3ccccc3)C(CCO)C2)cc1 (stereo not shown)	-51.9%
O=C(NCc1ncc(C(F)(F)F)cc1Cl)Nc1ccccc1	3.57%
